S2 tox – Viability Counterscreen for Primary qHTS for Inhibitors of ATXN expression | S2 cells (HEK-293 line with an ATXN2-luciferase reporter) viability, CellTiter-Fluor protease fluorescence, 24 h | Potency, µM (series often up to 56.7 µM), actives largely listed as cytotoxic | 400,000 tested, 0.49% active | AID 651635, 2014; further: nearly all actives have a fitted effect of over 40% in size
HepG2 tox – qHTS for Inhibitors of TGF-b: Cytotox Counterscreen; HepG2 CAGA-GFP viability, ATP luminescence, 18 h; Potency, µM (titrated, usually from 46.1 µM), hits mostly cytotoxic; 410,000 tested, 0.76% active
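CellTiter-Glo luminescence gave cytotoxicity after 18 hours at 37 degrees C. The cells were HepG2 CAGA-GFP in 1% FBS DMEM, stimulated with 500 pg/mL TGF-beta after compound addition. %Activity was normalised to no-cell wells (complete cell-killing) and DMSO (no toxicity), and curves were fitted and classified.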
ATXN2 expr inh – Primary qHTS for Inhibitors of ATXN expression | 360,000 tested, 0.72% active | Potency, µM (highest dose often 57 µM), usual class: inhibitors | HEK-293 ATXN2-luciferase reporter, luminescence, 24 h | AID 1745845, 2022; further: nearly all actives have a fitted effect of over 55% in size
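ATXN2-luciferase reporter cells (luciferase flanked by upstream and downstream ATXN2 gene portions) were treated 24 h at 37 °C with compounds at up to 57 uM. SteadyGlo luminescence gave expression; GF-AFC fluorescence gave viability.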
TGFb SMAD3 inh – qHTS for Inhibitors of TGF-b; HepG2 CAGA-GFP TGF-b/SMAD3 reporter, GFP fluorescence, 18 h; TGF-beta stimulated, 500 pg/mL final; Potency, µM (doses to about 46.1 µM), most hits filed as inhibitors; 410,000 tested, 1.2% active; further: nearly all actives have a fitted effect of over 65% in size
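TGF-beta reporter screen: HEPG2 CAGA-GFP, 1% FBS, 500 pg/mL TGF-beta final, 18 h; per-cell GFP summed per well; curves fitted and categorized by class.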
TDP1 cell noCPT – qHTS for Inhibitors of human tyrosyl-DNA phosphodiesterase 1 (TDP1): qHTS in cells in absence of CPT | DT40 Tdp1-/- hTDP1 cells, no CPT, ATP luminescence, 48 h | Potency, µM (series often up to 46.2 µM), actives largely listed as inhibitors | 420,000 tested, 15% active; further: nearly all actives have a fitted effect of over 55% in size
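Stably hTDP1-transfected Tdp1-null chicken DT40 cells were treated with library compounds minus camptothecin and grown for at least 48 hr at 37 °C, after which cellular ATP was quantified by luminescence.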
TDP1 cell CPT – qHTS for Inhibitors of human tyrosyl-DNA phosphodiesterase 1 (TDP1): qHTS in cells in presence of CPT; chicken DT40 Tdp1-/-;hTDP1 cells + 20 nM CPT, ATP luminescence, 48 h; Potency, µM (titrated, usually from 46.2 µM), actives largely listed as inhibitors; 420,000 tested, 12% active; AID 686979, 2013; further: nearly all actives have a fitted effect of over 55% in size
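Cell growth measured by CellTiter-Glo luminescence after a minimum 48 h, 37 C compound exposure with 20 nM CPT in Tdp1-knockout DT40 cells stably expressing hTDP1, seeded 400/well; qHTS titration format.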
Hits are given with their value; – = inactive; ? = inconclusive; · = not tested or not shown; [ ] = another dose, or the depositor's remark. The list is not random: actives were taken first. Their share in the collection is about 17%. The call rests on the fitted dose curve; in most records, active means well fitted curve in the direction sought with a large enough effect; inconclusive means small, poorly fitted or top-dose-only effect, or another doubt; inactive means no such curve, though single readings can be large; an effect the other way counts as inactive or inconclusive.

SMILES	S2 tox	HepG2 tox	ATXN2 expr inh	TGFb SMAD3 inh	TDP1 cell noCPT	TDP1 cell CPT
CC1CCN(S(=O)(=O)c2ccc3c(ccn3CCC(=O)NCc3ccccc3F)c2)CC1	–	–	–	–	?	16µM
CC(=O)Nc1ccc(N=Nc2ccc(O)cc2)cc1	?	–	–	–	?	15µM
Cc1cc(C(=O)N/N=C/c2ccc(O)c(O)c2O)c(C)n1-c1ccccc1	?	–	–[11.3 µM]	–	3.26µM	4.61µM
OCCOCCn1c(CCNc2nc(-c3ccc(F)cc3)cs2)nc2cc(C(F)(F)F)ccc21	?	–	?	?	?	?
CN(C)Cc1cc(C(C)(C)c2ccccc2)ccc1O	–	–	–	–	?	23µM
COc1ccc(C(=O)C23CC4CC(C2)CC(C(=O)c2ccc(OC)cc2)(C4)C3)cc1	–	–	·	–	16µM	?
O=C(c1ccncc1)N1CCC2(CCCN(Cc3ccncc3)C2)CC1	·	·	·	·	–	–
O=C(C1CCC(CNS(=O)(=O)c2ccc(Br)s2)CC1)N1CCN(c2ccc(F)cc2)CC1 (centres undefined)	–	–	–	–	4.1µM	?
O=C(CNC(=O)c1ccccc1)NCC(=O)OCC(=O)c1ccc2ccccc2c1	·	–	·	–	–	?
COc1ccc(OC)c2[nH]c(=O)c(CCNS(=O)(=O)c3ccc(F)cc3)cc12	–	–	–	–	–	–
COc1cc(OC)c(C2SCCN2S(=O)(=O)c2ccc(F)cc2)cc1OC (centres undefined)	–	–	–	?	14.6µM	13µM
CCN(CC(=O)Nc1ccccc1C(F)(F)F)C(=O)c1ccccc1OCc1ccc(F)cc1	?	–	–	–	21µM	16µM
CC(=O)c1cccc(-c2ccc3c(c2)C(C)(Cc2ccc(S(C)(=O)=O)cc2)C(=O)N3)c1 (centres undefined)	–	–	–	–	–	?
Cc1nnc2c3ccccc3nc(N3CCN(c4ccccc4)CC3)n12	–	–	–	–	?	?
COCCCNC(=O)Cn1c(=O)n(Cc2ccc(C(=O)NCCc3ccc(OC)c(OC)c3)cc2)c(=O)c2ccccc21	–	–	–	–	?	–
Cc1ccc(-c2nc(SCC(=O)N(C)c3c(N)n(Cc4ccccc4)c(=O)[nH]c3=O)n[nH]2)cc1	–	–	–	–	–	–
CN(C)CCCN(C(=O)c1ccc(S(=O)(=O)N2CCCCCC2)cc1)c1nc2c(F)cc(F)cc2s1	–	–	–	–	16.4µM	?
Cc1cccc(C)c1NC(=O)C(CCc1ccccc1)n1c(=O)c(-c2ccccc2)nc2ccccc21 (centres undefined)	·	·	·	·	4.11µM	3.26µM
O=c1[nH]c(CSc2ncnc3sc(-c4ccccc4)cc23)nc2ccccc12	–	–	–	–	13µM	16µM
COc1cc(F)cc(-c2ccc3c(c2)c(-c2cccs2)c(-c2cc(OC)cc(OC)c2)n3C)c1	–	–	–	–	23µM	18µM
CCOC(=O)C1=C(C)N=c2s/c(=C/c3cccc([N+](=O)[O-])c3O)c(=O)n2C1c1ccc(OC)cc1OC (centres undefined)	13µM	–	–	–	?	?
O=C(NCCc1ccccc1)c1ccc(CSc2nc3cccnc3n2Cc2ccccc2F)cc1	?	–	–	–	9.2µM	?
CCc1ccc(NC(=O)C(=O)NCC(c2ccc3c(c2)OCO3)N2CCOCC2)cc1 (centres undefined)	–	–	–	–	–	–
CC1=NN(c2ccccc2)C(=O)/C1=C/c1ccc(Cl)cc1	–	–	·	?	?	–
O=C(Nc1cc(Cl)ccc1Cl)c1ccc(-c2ccccc2)cc1	–	–	–	–	–	–
SMILES	S2 tox	HepG2 tox	ATXN2 expr inh	TGFb SMAD3 inh	TDP1 cell noCPT	TDP1 cell CPT
Cn1c(=O)[nH]c(=O)c2c1nc(CN1CCN(c3cccc(Cl)c3)CC1)n2Cc1ccccc1Cl	–	–	–	?	14.6µM	?
COc1ccc(/C=c2/sc3n(c2=O)C(c2ccccc2OC)C2=C(N=3)c3ccccc3CC2)cc1O (centres undefined)	–	–	–	?	23µM	29µM
C=CCn1c(SCC(=O)NC2CCCCC2)nnc1-c1cccnc1	–	–	–	–	–	–
COc1ccc(CNc2ncnc3ccc(-c4ccccc4C#N)cc23)c(OC)c1	·	·	·	·	–	?
Cc1cc(C)n(-c2ccc(C(=O)Nc3ccc(C)c(S(=O)(=O)N(C)C)c3)cc2)n1	–	–	–	–	?	?
CC(=O)Nc1ccc(S(=O)(=O)N(C)c2ccc(OCCOc3ccccc3F)cc2)cc1	–	–	–	–	?	?
COc1ccccc1C(=O)N[C@@H]1c2ccccc2C2(CCN(Cc3cnn(C)c3C)CC2)[C@H]1O	–	·	·	·	?	?
Cc1ccc2c(C)c(C(=O)NCC(c3ccc(Cl)cc3)N3CCOCC3)oc2c1 (centres undefined)	?	–	?	?	12µM	15µM
O=C(c1cc(COc2ccc(F)c(F)c2)on1)N1CCN(C2CCCCC2)C(=O)C1	–	–	·	?	23µM	?
COCCNC(=S)N(CCc1c(C)[nH]c2ccc(F)cc12)Cc1cccs1	?	–	–	?	23µM	?
Cn1ncc(Br)c1C(=O)N1CCCCCC1	–	–	–	–	–	–
CCN(CC(=O)Nc1cc(Cl)ccc1C)C(=O)CCOc1ccccc1C	–	–	–	–	?	?
COc1ccc(C(=O)Nc2ccc(NC(C)=O)cc2)cc1S(=O)(=O)N1CCCCC1C (centres undefined)	–	–	–	–	?	?
Cc1nnc2n1N=C(c1ccc(OC(F)F)cc1)C(C)S2 (centres undefined)	–	–	–	–	?	–
CCN(CC)C(=O)c1sc2c(c1C)c(=O)n(-c1ccc(OC)cc1OC)c(=O)n2CC(=O)Nc1ccccc1	–	–	–	–	–	–
Cc1ccccc1OCCCN1C(=O)C(=O)c2cccc(C)c21	?	–	–	?	1.8µM	2.6µM
Cc1onc(-c2ccccc2)c1C(=O)Nc1ccccc1N1CCOCC1	–	–	–	?	?	?
CCn1cc(C(=O)NC(C)c2ccccc2)c(=O)c2cc(S(=O)(=O)N3CCc4ccccc4C3)ccc21 (centres undefined)	–	–	–	?	16µM	?
CCOC(=O)CSC1=NC(=O)/C(=C/c2ccc(Br)cc2)S1	–	–	–	–	4.1µM	2.6µM
O=C(COc1ccccc1F)Nc1c(C(=O)Nc2cccc(F)c2)oc2ccccc12	–	–	–	–	?	–
CN1CCN(c2ccc(S(=O)(=O)N3CCOCC3)cc2NC(=O)COc2ccc(F)cc2Cl)CC1	–	–	–	–	?	25.9µM

From PubChem
